# Legend:
# Test in all cases: DAPPL (digital affinity profiling via proximity ligation, sequencing); 10 mM Tris-HCl pH 7.5, 50 mM NaCl, 1 mM DTT, 4% glycerol, room temperature, 30 min; GST-TFs on glutathione beads, 16-mer random dsDNA library, 0.1% formaldehyde crosslink after washing; high values mean tight binding
# FEV = target: T1, FEV (Homo sapiens, UniProt Q99581 1-238); conditions: protein: recombinant; tags: N-terminal GST; dsDNA, one strand shown
# T1 sequence: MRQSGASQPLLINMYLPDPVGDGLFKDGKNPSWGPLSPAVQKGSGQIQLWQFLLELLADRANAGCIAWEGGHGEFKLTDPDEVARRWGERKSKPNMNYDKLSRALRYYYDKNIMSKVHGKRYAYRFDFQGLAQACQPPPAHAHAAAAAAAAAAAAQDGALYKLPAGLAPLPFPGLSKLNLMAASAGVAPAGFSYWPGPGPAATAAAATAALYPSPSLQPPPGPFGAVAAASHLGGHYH
# Summary of the method: (§1)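 GST fusions of human transcription factors were expressed in yeast and captured with glutathione beads. Once given DNA barcodes and pooled alongside a tag-only sample, they were incubated for 30 min at room temperature with 200 nmole of a random double-stranded 16-mer DNA library in Tris/NaCl/DTT/glycerol buffer, then washed, crosslinked (0.1% formaldehyde), proximity-ligated, PCR-amplified and sequenced on an Illumina NextSeq500. The binding signal of each hexamer is its read frequency for a factor divided by its frequency for the tag-only sample.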
# ETV5 = ETV5 (Homo sapiens, UniProt P41161 1-510); conditions: protein: recombinant; tags: N-terminal GST; dsDNA, one strand shown
# Summary of the method: as §1
# HSF1 = HSF1 (Homo sapiens, UniProt Q00613 1-529); conditions: protein: recombinant; tags: N-terminal GST; chain copies: 3; dsDNA, one strand shown
# Summary of the method: as §1
# SPIC = target: T2, SPIC (Homo sapiens, UniProt Q8N5J4 1-248); conditions: protein: recombinant; tags: N-terminal GST; dsDNA, one strand shown
# T2 sequence: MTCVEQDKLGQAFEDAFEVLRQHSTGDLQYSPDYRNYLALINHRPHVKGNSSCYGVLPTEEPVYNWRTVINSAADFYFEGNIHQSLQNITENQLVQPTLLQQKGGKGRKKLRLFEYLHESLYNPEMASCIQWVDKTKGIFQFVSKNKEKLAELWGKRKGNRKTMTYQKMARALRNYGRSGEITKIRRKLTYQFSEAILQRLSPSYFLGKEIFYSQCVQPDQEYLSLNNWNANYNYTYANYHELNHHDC
# Summary of the method: as §1
# ELF4 = ELF4 (Homo sapiens, UniProt Q99607 1-663); conditions: protein: recombinant; tags: N-terminal GST; dsDNA, one strand shown
# Summary of the method: as §1
# ELK4 = target: T3, ELK4 (Homo sapiens, UniProt P28324-2 1-405); conditions: protein: recombinant; tags: N-terminal GST; dsDNA, one strand shown
# T3 sequence: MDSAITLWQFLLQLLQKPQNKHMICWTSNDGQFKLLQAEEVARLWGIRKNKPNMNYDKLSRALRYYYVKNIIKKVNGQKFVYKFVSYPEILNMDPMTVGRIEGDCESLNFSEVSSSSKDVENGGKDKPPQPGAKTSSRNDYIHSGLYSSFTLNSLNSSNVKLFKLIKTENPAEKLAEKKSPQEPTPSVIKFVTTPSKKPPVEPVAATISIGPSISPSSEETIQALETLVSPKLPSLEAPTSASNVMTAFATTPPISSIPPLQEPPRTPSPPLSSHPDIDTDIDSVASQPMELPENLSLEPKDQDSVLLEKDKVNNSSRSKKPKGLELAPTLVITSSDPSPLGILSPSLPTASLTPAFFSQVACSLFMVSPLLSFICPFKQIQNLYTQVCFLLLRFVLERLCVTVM
# Summary of the method: as §1
# ETV2 = target: T4, ETV2 (Homo sapiens, UniProt O00321 1-342); conditions: protein: recombinant; tags: N-terminal GST; dsDNA, one strand shown
# T4 sequence: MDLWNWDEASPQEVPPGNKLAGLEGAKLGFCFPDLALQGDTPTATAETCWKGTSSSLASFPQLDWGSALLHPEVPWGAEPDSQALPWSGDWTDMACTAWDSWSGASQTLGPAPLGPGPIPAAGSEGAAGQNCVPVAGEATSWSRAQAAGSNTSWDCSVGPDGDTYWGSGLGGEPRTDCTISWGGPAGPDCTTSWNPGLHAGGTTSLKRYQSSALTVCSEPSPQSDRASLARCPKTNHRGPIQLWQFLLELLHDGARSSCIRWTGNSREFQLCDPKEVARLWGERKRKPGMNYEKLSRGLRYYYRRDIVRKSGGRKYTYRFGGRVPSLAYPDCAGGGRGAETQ
# Summary of the method: as §1
# ELF3 = target: T5, ELF3 (Homo sapiens, UniProt P78545 1-371); conditions: protein: recombinant; tags: N-terminal GST; dsDNA, one strand shown
# T5 sequence: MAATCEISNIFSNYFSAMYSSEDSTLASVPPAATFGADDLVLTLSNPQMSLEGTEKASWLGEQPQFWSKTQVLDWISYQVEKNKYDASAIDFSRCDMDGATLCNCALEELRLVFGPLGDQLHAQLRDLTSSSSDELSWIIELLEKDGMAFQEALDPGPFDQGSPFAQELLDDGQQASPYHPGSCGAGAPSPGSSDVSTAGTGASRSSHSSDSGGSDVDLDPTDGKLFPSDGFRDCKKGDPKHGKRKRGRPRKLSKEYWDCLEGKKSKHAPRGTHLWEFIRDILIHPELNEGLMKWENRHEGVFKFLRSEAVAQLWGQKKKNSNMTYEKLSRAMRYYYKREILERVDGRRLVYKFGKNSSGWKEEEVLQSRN
# Summary of the method: as §1
# CRX = CRX (Homo sapiens, UniProt O43186 1-299); conditions: protein: recombinant; tags: N-terminal GST; dsDNA, one strand shown
# Summary of the method: as §1
# ETV1 = ETV1 (Homo sapiens, UniProt P50549 1-477); conditions: protein: recombinant; tags: N-terminal GST; dsDNA, one strand shown
# Summary of the method: as §1
# ERF = target: T6, ERF (Homo sapiens, UniProt P50548 1-548); conditions: protein: recombinant; tags: N-terminal GST; dsDNA, one strand shown
# T6 sequence: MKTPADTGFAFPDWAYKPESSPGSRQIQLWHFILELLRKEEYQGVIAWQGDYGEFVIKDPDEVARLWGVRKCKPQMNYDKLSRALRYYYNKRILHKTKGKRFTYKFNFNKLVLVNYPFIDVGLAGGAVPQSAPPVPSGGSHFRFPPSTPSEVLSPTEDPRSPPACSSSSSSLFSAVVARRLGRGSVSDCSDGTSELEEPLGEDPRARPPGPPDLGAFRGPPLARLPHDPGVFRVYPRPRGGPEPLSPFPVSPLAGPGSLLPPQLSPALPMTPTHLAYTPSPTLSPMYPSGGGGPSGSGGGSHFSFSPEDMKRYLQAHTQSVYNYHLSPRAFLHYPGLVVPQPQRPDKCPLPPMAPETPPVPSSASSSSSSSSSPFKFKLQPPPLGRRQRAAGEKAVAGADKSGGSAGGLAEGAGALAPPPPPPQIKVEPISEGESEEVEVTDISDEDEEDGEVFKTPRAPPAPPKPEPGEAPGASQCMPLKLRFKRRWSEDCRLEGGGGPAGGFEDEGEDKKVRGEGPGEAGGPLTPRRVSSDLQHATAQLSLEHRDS
# Summary of the method: as §1
# ETV3L = target: T7, ETV3L (Homo sapiens, UniProt Q6ZN32 1-361); conditions: protein: recombinant; tags: N-terminal GST; dsDNA, one strand shown
# T7 sequence: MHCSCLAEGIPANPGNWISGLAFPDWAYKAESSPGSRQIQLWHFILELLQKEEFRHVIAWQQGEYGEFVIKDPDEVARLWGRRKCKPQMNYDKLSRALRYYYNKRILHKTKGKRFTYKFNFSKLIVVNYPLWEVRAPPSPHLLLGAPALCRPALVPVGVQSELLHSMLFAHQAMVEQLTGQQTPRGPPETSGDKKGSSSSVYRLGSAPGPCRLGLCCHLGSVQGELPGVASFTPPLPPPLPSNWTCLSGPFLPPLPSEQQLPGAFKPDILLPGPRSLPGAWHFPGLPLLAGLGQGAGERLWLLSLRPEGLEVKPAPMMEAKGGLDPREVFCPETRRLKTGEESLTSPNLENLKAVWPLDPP
# Summary of the method: as §1
# ETS2 = target: T8, ETS2 (Homo sapiens, UniProt P15036 1-469); conditions: protein: recombinant; tags: N-terminal GST; dsDNA, one strand shown
# T8 sequence: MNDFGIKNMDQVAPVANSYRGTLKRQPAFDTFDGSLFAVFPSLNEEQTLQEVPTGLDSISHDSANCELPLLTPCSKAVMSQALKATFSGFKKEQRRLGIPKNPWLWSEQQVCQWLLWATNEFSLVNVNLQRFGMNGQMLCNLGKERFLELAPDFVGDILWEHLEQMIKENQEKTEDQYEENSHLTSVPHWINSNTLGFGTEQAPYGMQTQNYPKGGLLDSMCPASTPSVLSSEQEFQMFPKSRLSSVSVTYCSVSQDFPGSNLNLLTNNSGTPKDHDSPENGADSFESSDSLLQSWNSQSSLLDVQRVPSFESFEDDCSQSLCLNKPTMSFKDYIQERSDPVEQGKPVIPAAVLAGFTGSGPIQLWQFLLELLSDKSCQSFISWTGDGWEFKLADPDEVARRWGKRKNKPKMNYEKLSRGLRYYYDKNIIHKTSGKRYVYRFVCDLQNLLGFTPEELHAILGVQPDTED
# Summary of the method: as §1
# SPDEF = target: T9, SPDEF (Homo sapiens, UniProt O95238 1-335); conditions: protein: recombinant; tags: N-terminal GST; dsDNA, one strand shown
# T9 sequence: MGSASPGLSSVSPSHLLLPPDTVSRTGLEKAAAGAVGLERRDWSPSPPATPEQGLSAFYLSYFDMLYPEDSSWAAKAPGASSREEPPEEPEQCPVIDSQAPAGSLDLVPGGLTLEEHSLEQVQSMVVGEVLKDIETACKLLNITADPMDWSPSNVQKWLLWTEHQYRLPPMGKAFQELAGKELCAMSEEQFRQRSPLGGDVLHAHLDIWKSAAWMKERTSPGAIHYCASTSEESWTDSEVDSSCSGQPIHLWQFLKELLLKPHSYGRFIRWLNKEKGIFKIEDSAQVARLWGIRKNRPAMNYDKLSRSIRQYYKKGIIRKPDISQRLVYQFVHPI
# Summary of the method: as §1
# ETV7 = target: T10, ETV7 (Homo sapiens, UniProt Q9Y603 1-341); conditions: protein: recombinant; tags: N-terminal GST; dsDNA, one strand shown
# T10 sequence: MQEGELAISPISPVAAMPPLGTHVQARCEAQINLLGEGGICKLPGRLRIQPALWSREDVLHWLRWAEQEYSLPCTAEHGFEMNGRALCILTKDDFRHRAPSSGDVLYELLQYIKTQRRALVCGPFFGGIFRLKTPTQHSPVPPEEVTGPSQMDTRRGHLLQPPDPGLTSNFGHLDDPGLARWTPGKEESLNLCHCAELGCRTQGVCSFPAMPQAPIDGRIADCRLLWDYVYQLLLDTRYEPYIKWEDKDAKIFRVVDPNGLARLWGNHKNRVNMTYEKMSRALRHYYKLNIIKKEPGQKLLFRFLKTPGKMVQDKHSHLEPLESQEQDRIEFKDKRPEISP
# Summary of the method: as §1
# ELF5 = target: T11, ELF5 (Homo sapiens, UniProt Q9UKW6-2 1-255); conditions: protein: recombinant; tags: N-terminal GST; dsDNA, one strand shown
# T11 sequence: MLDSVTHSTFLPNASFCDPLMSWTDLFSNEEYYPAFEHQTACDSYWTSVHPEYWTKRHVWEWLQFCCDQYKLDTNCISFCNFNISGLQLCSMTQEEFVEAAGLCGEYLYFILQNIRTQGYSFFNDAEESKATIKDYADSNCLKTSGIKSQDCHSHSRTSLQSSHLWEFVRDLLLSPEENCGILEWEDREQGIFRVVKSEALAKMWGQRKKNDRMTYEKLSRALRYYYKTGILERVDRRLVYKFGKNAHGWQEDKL
# Summary of the method: as §1
# ETV3 = target: T12, ETV3 (Homo sapiens, UniProt P41162-2 1-143); conditions: protein: recombinant; tags: N-terminal GST; dsDNA, one strand shown
# T12 sequence: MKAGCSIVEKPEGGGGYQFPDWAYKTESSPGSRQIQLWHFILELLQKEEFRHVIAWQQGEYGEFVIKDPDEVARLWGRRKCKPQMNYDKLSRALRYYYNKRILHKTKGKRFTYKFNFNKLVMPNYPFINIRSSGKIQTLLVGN
# Summary of the method: as §1
# ETV6 = ETV6 (Homo sapiens, UniProt P41212 1-452); conditions: protein: recombinant; tags: N-terminal GST; dsDNA, one strand shown
# Summary of the method: as §1
# Sequence of ETV6 (P41212 whole entry): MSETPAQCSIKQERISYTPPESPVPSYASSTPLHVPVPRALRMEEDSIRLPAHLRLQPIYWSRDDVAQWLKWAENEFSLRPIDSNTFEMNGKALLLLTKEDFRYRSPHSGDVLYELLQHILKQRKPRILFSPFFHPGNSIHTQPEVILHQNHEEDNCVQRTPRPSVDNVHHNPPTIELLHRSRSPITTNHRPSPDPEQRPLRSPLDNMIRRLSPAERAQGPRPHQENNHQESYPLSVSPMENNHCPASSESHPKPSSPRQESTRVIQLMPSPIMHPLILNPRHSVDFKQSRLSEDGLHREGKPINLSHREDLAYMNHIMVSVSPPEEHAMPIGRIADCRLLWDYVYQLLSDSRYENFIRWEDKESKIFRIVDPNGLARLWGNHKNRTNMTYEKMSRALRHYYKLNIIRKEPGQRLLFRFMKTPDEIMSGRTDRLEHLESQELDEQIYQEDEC
# Sequence of ETV1 (P50549 whole entry): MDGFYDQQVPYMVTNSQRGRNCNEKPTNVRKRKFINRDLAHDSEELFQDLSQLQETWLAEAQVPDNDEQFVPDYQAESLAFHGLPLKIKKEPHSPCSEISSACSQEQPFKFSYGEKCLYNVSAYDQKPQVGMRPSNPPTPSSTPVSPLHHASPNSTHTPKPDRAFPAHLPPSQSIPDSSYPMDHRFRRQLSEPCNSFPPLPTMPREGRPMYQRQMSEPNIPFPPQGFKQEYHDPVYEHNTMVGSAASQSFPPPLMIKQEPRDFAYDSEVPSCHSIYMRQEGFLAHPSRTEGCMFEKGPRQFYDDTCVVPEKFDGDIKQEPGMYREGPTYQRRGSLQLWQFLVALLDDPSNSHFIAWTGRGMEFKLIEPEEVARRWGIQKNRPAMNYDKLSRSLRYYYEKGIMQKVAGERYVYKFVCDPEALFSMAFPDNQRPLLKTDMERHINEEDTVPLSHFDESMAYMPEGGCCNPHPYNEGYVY
# Sequence of ELF4 (Q99607 whole entry): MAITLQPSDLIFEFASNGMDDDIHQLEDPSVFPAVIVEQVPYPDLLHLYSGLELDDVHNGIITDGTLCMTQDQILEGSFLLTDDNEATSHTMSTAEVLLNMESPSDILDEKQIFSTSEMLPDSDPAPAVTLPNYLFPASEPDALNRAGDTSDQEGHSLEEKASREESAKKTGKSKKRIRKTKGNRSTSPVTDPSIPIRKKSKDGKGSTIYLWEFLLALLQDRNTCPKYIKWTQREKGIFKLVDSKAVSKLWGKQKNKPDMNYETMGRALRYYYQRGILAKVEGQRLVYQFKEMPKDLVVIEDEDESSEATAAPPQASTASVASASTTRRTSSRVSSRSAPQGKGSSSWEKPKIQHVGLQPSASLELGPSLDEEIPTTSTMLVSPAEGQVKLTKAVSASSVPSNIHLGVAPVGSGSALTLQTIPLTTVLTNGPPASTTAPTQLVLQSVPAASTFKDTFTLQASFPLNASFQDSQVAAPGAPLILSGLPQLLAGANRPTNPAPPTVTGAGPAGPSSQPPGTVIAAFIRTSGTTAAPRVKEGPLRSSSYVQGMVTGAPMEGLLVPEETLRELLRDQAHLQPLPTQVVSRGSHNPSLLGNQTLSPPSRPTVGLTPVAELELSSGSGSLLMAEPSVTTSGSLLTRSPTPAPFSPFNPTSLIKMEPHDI
# Sequence of CRX (O43186 whole entry): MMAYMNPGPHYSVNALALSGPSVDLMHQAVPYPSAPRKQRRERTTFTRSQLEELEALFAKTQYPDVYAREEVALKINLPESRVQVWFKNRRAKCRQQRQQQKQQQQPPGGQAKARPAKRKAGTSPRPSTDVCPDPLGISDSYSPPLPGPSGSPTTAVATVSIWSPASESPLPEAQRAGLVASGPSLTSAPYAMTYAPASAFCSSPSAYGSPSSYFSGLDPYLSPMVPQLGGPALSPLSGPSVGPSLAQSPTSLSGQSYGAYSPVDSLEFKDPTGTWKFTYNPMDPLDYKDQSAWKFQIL
# Sequence of HSF1 (Q00613 whole entry): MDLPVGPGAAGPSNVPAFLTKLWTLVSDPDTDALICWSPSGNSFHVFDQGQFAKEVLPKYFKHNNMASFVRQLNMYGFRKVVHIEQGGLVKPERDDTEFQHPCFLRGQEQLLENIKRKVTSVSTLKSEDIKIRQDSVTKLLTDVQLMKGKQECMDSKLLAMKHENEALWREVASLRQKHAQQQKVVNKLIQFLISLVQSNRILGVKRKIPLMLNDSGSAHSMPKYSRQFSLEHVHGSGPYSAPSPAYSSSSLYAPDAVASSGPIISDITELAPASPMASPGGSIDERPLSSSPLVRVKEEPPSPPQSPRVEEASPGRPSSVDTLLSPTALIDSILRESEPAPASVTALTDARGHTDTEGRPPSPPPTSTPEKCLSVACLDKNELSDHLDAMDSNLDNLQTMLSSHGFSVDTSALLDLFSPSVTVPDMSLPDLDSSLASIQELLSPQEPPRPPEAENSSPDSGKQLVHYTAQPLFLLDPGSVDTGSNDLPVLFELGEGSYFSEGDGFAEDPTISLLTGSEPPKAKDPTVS
# Sequence of ETV5 (P41161 whole entry): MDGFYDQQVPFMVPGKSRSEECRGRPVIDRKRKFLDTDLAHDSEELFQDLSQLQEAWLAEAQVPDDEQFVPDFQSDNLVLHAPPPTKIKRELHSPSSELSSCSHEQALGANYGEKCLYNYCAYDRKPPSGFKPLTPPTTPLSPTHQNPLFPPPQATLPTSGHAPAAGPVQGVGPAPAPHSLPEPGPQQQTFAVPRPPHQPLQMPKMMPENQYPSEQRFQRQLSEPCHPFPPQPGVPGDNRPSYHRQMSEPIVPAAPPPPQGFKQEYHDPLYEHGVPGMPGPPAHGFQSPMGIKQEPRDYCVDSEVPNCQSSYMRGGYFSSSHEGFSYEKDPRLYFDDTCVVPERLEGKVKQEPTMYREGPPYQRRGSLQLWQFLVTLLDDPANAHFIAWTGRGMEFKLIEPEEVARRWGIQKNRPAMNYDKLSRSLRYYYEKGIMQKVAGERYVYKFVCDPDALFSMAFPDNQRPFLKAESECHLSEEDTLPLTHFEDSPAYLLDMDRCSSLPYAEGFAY
sequence,measurement,setting,value
TCTAGC,binding signal,FEV,"1.25 fold enrichment (6-mer frequency, TF over GST control)"
same,binding signal,ETV5,"1.27 fold enrichment (6-mer frequency, TF over GST control)"
same,binding signal,HSF1,"2.63 fold enrichment (6-mer frequency, TF over GST control)"
same,binding signal,SPIC,"1.16 fold enrichment (6-mer frequency, TF over GST control)"
same,binding signal,ELF4,"1.26 fold enrichment (6-mer frequency, TF over GST control)"
same,binding signal,ELK4,"1.39 fold enrichment (6-mer frequency, TF over GST control)"
same,binding signal,ETV2,"1.19 fold enrichment (6-mer frequency, TF over GST control)"
same,binding signal,ELF3,"1.32 fold enrichment (6-mer frequency, TF over GST control)"
same,binding signal,CRX,"1.7 fold enrichment (6-mer frequency, TF over GST control)"
same,binding signal,ETV1,"1.21 fold enrichment (6-mer frequency, TF over GST control)"
same,binding signal,ERF,"1.35 fold enrichment (6-mer frequency, TF over GST control)"
same,binding signal,ETV3L,"1.27 fold enrichment (6-mer frequency, TF over GST control)"
same,binding signal,ETS2,"1.3 fold enrichment (6-mer frequency, TF over GST control)"
same,binding signal,SPDEF,"1.22 fold enrichment (6-mer frequency, TF over GST control)"
same,binding signal,ETV7,"1.36 fold enrichment (6-mer frequency, TF over GST control)"
same,binding signal,ELF5,"1.21 fold enrichment (6-mer frequency, TF over GST control)"
same,binding signal,ETV3,"1.32 fold enrichment (6-mer frequency, TF over GST control)"
same,binding signal,ETV6,"1.22 fold enrichment (6-mer frequency, TF over GST control)"

# Source: paper PMC7862700, “An all-to-all approach to the identification of sequence-specific readers for epigenetic DNA modifications on cytosine”
